Assay results from ChEMBL document CHEMBL3988442, “University of Dundee, Small-Polar-MMV Screening Library” (2021).

Columns and labels:
[1] = molecular target: T1, Aspartate--tRNA(Asp/Asn) ligase (Mycobacterium tuberculosis (strain ATCC 25618 / H37Rv)) (UniProt P9WFW3); test: Assay for Asp RNA synthetase-1 from Mycobacterium tuberculosis; assay type: functional; set-up: scale not given: direction of the effect not stated beside the values; details: 30 µM; further: in the data most compounds retested in dose-response had high values
T1 sequence (whole entry): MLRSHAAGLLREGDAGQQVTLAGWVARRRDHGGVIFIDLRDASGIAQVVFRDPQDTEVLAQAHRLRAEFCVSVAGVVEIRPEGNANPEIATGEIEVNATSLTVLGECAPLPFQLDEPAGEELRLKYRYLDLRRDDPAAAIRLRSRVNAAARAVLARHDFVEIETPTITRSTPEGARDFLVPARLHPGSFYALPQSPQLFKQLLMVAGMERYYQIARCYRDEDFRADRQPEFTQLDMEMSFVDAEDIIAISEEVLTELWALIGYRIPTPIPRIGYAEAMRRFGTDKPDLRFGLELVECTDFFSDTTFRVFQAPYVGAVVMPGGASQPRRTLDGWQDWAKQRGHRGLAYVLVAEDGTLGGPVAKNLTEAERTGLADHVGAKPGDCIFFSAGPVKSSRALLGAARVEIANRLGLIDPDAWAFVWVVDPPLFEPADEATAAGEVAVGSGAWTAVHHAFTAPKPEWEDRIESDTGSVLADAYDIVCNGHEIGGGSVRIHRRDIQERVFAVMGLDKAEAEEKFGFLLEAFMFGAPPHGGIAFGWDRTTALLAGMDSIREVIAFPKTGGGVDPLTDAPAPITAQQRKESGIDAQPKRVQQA

[2] = molecular target: Shiga toxin 2 (Escherichia coli O157:H7) (UniProt P09385+P09386); test: E. coli 0.157:H7 Shiga Toxin SOP - stx2 screening assay; assay type: functional; set-up: scale not given: direction of the effect not stated beside the values; details: 30 µM

| SMILES | Percent Effect [1] [%] | Percent Effect [2] [%] |
| --- | --- | --- |
| CC(O)CN1CCN(C(=O)CN(C)c2ccc(Cl)cn2)CC1 (configuration not stated) | 0.546 | -10.6 |
| CN(CC(N)=O)S(=O)(=O)c1ccc(F)cc1Cl | -2.44 | -10.3 |
| O=C(NCC1CC1)C1=NOC2(CCN(Cc3ccc4c(c3)OCO4)C2)C1 (configuration not stated) | 2.18 | -49.8 |
| Cc1ccoc1C(=O)NC1CCN(Cc2cccc3c2OCCO3)CC1 | -2.4 | -34.8 |
| Cc1nccn1-c1cccc(C2CCCN(C3CCCCC3)C2)n1 (configuration not stated) | -3.11 | -8.84 |
| c1cnc2c(C3CCN(Cc4ccsc4)CC3)n[nH]c2n1 | -1.29 | -14.5 |
| CC(C)c1noc(CCC(=O)NC(C)c2nnc3n2CCCCC3)n1 (configuration not stated) | 0.353 | -13.7 |
| CS(=O)(=O)NC[C@]12COC[C@H]1CN(CC1CCCC1)C2 | 0.107 | 6.37 |
| CCn1cc2c(n1)C(COC)CN(C(=O)COc1ccccc1C)C2 (configuration not stated) | 2.12 | 3.11 |
| Cc1ccc(CN2CCCC3(COCCN(Cc4c[nH]nn4)C3)C2)o1 (configuration not stated) | 4.69 | -4.03 |
| CNC(=O)CS(=O)(=O)Cc1cc(Cl)c2c(c1)OCCCO2 | 0.857 | 0.921 |
| CCCNC(=O)C1CCN(Cc2csc(C(C)(C)C)n2)CC1 | -0.628 | 7.25 |
| Cc1cccc(CN2C(=O)CCC23CCN(Cc2cccn2C)CC3)n1 | 0.796 | 0.0983 |
| CCn1cnnc1CNC(=O)CCC(=O)c1ccc2c(c1)OCCO2 | 4.55 | 13.7 |
| CN(CCCNc1cc(N2CCCC2CO)ncn1)S(C)(=O)=O (configuration not stated) | 7.01 | -30 |
| COCCN1C[C@H]2[C@@H](C1)N(Cc1ccc(C)o1)CC[C@H]2OC | -3.26 | -28.9 |
| Cc1ccc(CN2CCC3(CC(C(=O)NCC4CC4)=NO3)C2)cc1C (configuration not stated) | 7.45 | -15.5 |
| CC(C)C(=O)NCCCn1ncc2c(Cl)cccc21 | 16.5 | -6.02 |
| CN1C(=O)C(C)(C)COc2cc(NS(=O)(=O)Cc3ccccc3)ccc21 | -4.77 | 14.9 |

| SMILES | Percent Effect [1] [%] | Percent Effect [2] [%] |
| --- | --- | --- |
| O=C([C@H]1CN(CCc2ccccc2)C[C@H]2OCC[C@@H]12)N1CCCO1 | 1.78 | -9.29 |
| Cn1cc(N2CCCC(NCc3cccc4c3OCCCO4)C2)cn1 (configuration not stated) | 2.49 | 22.1 |
| CCN(CC)C(=O)c1nnn(Cc2ccccc2)c1OC | 0.348 | 3.85 |
| Cc1noc(C(C)C)c1C(=O)NCCCN1CCCC1 | 5.49 | -21.7 |
| COC1CCCN(Cc2nc(Cc3ccccc3F)no2)C1 (configuration not stated) | -7.18 | 6.38 |
| Cn1cc(CN2CCCC3(CCCN3S(C)(=O)=O)C2)cn1 (configuration not stated) | 6.18 | -11.1 |
| CCOCC1CN(S(C)(=O)=O)Cc2cnn(C)c21 (configuration not stated) | -0.204 | -35.8 |
| COc1cccc(CN(C)C(=O)CSc2ccc3c(c2)OCCO3)c1 | 0.12 | 7.23 |
| O=C(c1ccc2c(c1)OCO2)N1CCCSCC1CN1CCCC1 (configuration not stated) | -0.0437 | -5.02 |
| CCNc1cc2c(nn1)CCN(C(=O)c1cccc3c1OCCO3)C2 | 7.68 | -25.7 |
| Cc1cc(C)c(CNC(=O)NCC(c2ccccc2)N(C)C)c(=O)[nH]1 (configuration not stated) | 4.47 | 23.9 |
| CCC(=O)N1CCc2[nH]cnc2C12CCN(C(=O)CCS(C)(=O)=O)CC2 | -0.836 | 9.19 |
| CC(OCC(F)(F)F)C(=O)NCc1ccc(-n2cncn2)nc1 (configuration not stated) | -3.63 | -8.85 |
| Cc1nc(CN2CCC(C(=O)O)(n3ccc(-c4ccco4)n3)CC2)co1 | -1.98 | -9.21 |
| Cc1nn(C)c2cnn(CC(=O)NCCc3ccccc3)c12 | -1.83 | -33.3 |
| Cc1nnc(CCNC2CCN(c3ncnc4c(C)csc34)CC2)s1 | 0.208 | -65.7 |
| CCc1nc(CN(C)C2CCN(CCNS(=O)(=O)CC)C2)no1 (configuration not stated) | 5.16 | -60.5 |
| Cc1cc(C)c2nc(CN3CC[C@@H](O)C3)cc(O)c2c1 | 3.16 | 7.54 |
| CNC(=O)c1nc2c(s1)CCN(C(=O)Cc1ccc(OC)cc1)CC2 | 0.107 | -7.44 |

| SMILES | Percent Effect [1] [%] | Percent Effect [2] [%] |
| --- | --- | --- |
| O=C(c1cc(COc2ccc3c(c2)OCO3)[nH]n1)N1CCOCC1 | -0.0228 | -36.8 |
| O=C(c1ccsc1)N1CC(C(=O)N2CCOCC2)C2(CCOCC2)C1 (configuration not stated) | -3.83 | -2.66 |
| Cn1ccnc1CN1CCCC(Cc2ccccn2)C1 (configuration not stated) | -2.49 | -6.98 |
| COCCN1C(=O)[C@]2(CC[C@@H]3CN(C(=O)NCC(C)C)C[C@@H]32)N=C1C | -3.99 | -11.7 |
| COC(=O)C1CCN(C(=O)c2ccc(N(C)S(C)(=O)=O)c(C)c2)CC1 | -4.11 | -5.54 |
| CC(NC(=O)NCCCc1n[nH]c(N)c1C#N)c1ccccc1 (configuration not stated) | 1.03 | -17.6 |
| Cn1ccnc1CN1CCCN(C(=O)c2ccc(Cl)o2)CC1 | -4.19 | 17.7 |
| c1ncn(Cc2cnc3n2CCN(Cc2ccsc2)CC3)n1 | -1.22 | -2.1 |
| NC[C@H]1CC[C@H](C(NC(=O)c2ccccc2)c2ccccn2)CC1 (some centres not stated) | 1.63 | -25.2 |
| CC1CCCCN1CCNC(=O)c1ccn(-c2ccc(F)cc2)n1 (configuration not stated) | 3.98 | -12.3 |
| CC(C)Cc1cc(NC(=O)c2ccc[nH]2)n(C)n1 | -0.121 | 7.24 |
| Cc1cc(C2CCCN2C(=O)c2cc3c(s2)CCC3)on1 (configuration not stated) | -0.678 | 5.77 |
| c1ccc(C[C@H]2CN(Cc3nccs3)CC[C@H]2OCC2CC2)cc1 | 3.93 | 16 |
| CC(C)c1ccc(O)c(C(=O)N2CCN(Cc3cscn3)CC2)c1 | -0.175 | -7.95 |
| COCCN1CCc2cc(C(=O)NCC3CC3)c(NC(C)C)nc2CC1 | 7.66 | 6.55 |
| Cc1ccc2oc(C(=O)N3CCCC(n4nc(C)cc4C)C3)cc2n1 (configuration not stated) | -3.54 | 1.89 |
| CCN1CCOC(CNCc2ccccc2OCc2ccccn2)C1 (configuration not stated) | 3.85 | 23.9 |
| O=C(c1ncccn1)N1C[C@H]2CCC[C@@]2(COCC2CCOCC2)C1 | -6.49 | -2.7 |
